Targets with a hit are over-represented here; the source holds about 8,800 in all. About 0.5% of all pairs of compound and target were hits.
Each target was assayed with CN1CCN(CCOc2cc(OC3CCOCC3)c3c(Nc4c(Cl)ccc5c4OCO5)ncnc3c2)CC1 [saracatinib] (assay: log2 fold change, soluble protein after heating vs DMSO (PISA); higher = thermal stabilisation; K562 lysate, 10 uM; active = over 0.2 and 3.5 SD of the protein, either way, in both replicates (recomputed)).
How it was run: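 To prepare the extract, K562 pellets were dounce-homogenised in PBS pH 7.4 with 1 mM MgCl2, giving crude material at 1 mg/mL protein. This was treated with 10 μM compound for 30 min, then heated in aliquots for 3 min over 48°C-58°C before pooling and addition of NP-40 to 0.5% at 4°C. Centrifugation at 21,000xg for 90 min left soluble protein in the supernatant, which TMTpro 16plex LC-MS/MS quantified with equalised channel sums. Results are log-two fold changes in thermal stability compared with solvent controls, from duplicates.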

UniProt Q92759, sequence (Q92759 whole entry, looked up): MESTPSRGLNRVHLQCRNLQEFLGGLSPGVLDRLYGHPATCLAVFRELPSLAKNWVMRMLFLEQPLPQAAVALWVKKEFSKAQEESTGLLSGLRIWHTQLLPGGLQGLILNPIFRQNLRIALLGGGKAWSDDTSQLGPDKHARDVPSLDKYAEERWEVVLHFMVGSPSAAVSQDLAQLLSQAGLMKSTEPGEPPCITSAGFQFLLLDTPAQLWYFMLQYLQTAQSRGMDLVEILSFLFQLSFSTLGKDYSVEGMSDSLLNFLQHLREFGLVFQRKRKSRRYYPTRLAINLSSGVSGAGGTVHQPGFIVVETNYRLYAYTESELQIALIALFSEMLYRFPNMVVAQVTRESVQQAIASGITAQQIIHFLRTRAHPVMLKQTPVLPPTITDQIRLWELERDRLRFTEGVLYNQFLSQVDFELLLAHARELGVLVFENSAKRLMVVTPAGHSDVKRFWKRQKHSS
UniProt P49840, sequence (P49840 whole entry, looked up): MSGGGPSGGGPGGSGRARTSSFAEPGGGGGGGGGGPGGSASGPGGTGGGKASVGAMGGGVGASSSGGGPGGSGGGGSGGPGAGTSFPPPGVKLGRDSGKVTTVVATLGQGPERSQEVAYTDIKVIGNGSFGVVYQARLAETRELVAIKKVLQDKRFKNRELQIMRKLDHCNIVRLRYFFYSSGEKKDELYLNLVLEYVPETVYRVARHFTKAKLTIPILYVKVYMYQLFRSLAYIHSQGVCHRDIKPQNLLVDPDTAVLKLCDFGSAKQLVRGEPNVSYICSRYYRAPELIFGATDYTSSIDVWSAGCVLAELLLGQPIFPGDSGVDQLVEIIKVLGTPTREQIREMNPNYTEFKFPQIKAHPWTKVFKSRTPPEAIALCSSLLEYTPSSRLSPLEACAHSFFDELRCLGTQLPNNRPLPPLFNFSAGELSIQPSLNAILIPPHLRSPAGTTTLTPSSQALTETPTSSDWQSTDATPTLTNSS
UniProt P43250, sequence (P43250 whole entry, looked up): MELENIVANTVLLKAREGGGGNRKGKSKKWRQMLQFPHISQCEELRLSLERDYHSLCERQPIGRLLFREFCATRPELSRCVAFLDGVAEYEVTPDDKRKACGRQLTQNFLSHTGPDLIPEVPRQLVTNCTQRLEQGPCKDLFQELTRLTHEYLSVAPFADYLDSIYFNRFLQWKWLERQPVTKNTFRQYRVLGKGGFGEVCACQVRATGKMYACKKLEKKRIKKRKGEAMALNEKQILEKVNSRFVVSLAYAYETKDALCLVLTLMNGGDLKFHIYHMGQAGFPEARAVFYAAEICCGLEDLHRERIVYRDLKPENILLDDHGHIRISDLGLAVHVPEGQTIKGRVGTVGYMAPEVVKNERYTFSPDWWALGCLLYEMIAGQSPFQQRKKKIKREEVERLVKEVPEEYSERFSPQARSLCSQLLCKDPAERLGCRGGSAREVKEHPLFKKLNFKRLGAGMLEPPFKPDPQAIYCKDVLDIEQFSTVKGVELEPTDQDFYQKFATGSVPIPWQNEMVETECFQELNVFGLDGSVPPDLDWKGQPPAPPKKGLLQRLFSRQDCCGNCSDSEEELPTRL
UniProt P49448, sequence (P49448 whole entry, looked up): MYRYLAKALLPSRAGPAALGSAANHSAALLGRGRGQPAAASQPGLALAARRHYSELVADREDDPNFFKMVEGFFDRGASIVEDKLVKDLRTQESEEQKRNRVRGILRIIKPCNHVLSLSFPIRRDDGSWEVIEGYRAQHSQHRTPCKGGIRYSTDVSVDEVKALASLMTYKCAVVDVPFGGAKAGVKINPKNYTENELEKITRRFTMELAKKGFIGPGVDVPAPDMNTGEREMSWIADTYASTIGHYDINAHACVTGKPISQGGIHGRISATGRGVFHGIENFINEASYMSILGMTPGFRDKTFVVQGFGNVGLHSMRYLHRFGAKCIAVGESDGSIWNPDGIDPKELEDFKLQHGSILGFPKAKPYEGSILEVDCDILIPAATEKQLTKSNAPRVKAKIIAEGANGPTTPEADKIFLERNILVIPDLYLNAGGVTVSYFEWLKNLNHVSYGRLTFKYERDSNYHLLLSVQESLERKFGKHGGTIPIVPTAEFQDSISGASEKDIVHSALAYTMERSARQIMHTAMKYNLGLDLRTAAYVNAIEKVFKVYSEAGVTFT
UniProt Q0VDF9, sequence (Q0VDF9 whole entry, looked up): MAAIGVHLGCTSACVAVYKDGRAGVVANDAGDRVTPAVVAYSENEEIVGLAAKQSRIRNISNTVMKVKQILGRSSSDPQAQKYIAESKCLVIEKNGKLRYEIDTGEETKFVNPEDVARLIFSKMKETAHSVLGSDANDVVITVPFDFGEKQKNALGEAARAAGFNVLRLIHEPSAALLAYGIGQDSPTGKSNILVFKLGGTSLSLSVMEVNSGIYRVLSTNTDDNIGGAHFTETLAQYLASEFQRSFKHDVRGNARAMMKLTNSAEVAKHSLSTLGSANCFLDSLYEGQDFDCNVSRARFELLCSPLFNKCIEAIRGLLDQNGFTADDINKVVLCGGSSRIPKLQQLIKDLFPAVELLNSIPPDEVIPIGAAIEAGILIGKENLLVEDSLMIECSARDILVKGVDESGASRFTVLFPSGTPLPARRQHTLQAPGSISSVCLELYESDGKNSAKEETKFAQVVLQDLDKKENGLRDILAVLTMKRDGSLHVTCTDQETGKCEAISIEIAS
UniProt O60547, sequence (O60547 whole entry, looked up): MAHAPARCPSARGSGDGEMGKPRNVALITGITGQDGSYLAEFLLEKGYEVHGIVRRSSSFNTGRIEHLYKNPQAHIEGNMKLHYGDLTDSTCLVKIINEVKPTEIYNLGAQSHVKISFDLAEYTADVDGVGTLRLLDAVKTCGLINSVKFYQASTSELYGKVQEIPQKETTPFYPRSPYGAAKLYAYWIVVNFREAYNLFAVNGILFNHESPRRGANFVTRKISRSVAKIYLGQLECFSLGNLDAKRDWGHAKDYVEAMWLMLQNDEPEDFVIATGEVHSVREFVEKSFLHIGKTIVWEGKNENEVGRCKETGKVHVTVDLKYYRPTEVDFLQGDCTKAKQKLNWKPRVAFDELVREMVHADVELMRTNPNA
UniProt Q49A26, sequence (Q49A26 whole entry, looked up): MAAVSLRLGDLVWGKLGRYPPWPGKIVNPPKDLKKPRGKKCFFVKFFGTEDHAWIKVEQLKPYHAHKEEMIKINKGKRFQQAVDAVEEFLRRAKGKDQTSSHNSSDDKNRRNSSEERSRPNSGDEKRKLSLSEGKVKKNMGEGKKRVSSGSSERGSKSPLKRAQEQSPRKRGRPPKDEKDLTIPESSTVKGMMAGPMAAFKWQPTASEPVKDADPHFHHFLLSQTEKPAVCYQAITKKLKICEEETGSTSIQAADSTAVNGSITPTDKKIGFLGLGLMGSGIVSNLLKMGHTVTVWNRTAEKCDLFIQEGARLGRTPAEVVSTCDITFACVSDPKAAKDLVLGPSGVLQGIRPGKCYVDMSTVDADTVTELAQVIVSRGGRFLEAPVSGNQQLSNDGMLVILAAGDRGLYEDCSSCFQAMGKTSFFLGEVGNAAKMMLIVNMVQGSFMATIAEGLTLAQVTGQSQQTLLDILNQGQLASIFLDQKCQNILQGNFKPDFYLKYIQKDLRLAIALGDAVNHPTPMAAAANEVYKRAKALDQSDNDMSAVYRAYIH
UniProt Q03013, sequence (Q03013 whole entry, looked up): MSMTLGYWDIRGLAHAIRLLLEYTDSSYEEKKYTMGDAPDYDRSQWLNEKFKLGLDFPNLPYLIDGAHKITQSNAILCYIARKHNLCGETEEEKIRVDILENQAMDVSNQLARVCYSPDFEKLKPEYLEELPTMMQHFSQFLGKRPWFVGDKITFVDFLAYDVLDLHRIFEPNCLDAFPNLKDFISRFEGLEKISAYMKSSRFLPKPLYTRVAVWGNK
UniProt Q9BXW7, sequence (Q9BXW7 whole entry, looked up): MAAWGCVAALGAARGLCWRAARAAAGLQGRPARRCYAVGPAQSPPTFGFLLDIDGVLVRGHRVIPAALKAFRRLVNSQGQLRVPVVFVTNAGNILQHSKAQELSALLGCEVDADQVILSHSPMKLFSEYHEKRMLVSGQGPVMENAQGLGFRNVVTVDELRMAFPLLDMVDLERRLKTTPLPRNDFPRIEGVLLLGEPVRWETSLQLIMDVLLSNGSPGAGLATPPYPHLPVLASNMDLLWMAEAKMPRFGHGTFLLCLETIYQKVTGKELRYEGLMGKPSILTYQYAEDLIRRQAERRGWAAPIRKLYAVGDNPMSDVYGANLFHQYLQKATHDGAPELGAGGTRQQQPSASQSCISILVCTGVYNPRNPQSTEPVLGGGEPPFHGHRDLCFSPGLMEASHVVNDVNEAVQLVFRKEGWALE
UniProt P26583, sequence (P26583 whole entry, looked up): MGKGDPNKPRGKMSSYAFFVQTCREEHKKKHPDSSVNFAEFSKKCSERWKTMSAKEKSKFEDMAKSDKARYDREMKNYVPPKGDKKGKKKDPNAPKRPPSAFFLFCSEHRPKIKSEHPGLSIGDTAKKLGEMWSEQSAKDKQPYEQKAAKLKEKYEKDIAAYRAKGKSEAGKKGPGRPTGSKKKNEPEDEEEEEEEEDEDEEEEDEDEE
UniProt Q99871, sequence (Q99871 whole entry, looked up): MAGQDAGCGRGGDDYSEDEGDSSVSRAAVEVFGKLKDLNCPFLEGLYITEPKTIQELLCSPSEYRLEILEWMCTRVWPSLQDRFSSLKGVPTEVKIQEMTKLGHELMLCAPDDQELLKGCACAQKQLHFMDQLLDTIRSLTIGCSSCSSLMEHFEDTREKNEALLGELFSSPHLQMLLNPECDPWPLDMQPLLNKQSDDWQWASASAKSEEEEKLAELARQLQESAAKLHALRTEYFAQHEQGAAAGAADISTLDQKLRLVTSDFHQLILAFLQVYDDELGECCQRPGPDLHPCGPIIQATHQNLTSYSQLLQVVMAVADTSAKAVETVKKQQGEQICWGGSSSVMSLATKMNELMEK

Target	log2 fold change
GLYR1 (UniProt Q49A26)	0.05 (inactive)
HMGCS1 (UniProt Q01581)	0.004 (inactive)
GSTM4 (UniProt Q03013)	-0.13 (inactive)
KARS1 (UniProt Q15046)	0.004 (inactive)
GTF2H4 (UniProt Q92759)	0.029 (inactive)
HAUS7 isoform 2 (UniProt Q99871)	0.044 (inactive)
GSE1 (UniProt Q14687)	0.031 (inactive)
INTS10 (UniProt Q9NVR2)	0.052 (inactive)
GMDS (UniProt O60547)	-0.033 (inactive)
HDHD5 (UniProt Q9BXW7)	-0.06 (inactive)
GLUD2 (UniProt P49448)	0.007 (inactive)
ILKAP (UniProt Q9H0C8)	-0.013 (inactive)
HSPA14 (UniProt Q0VDF9)	0.002 (inactive)
GLUL (UniProt P15104)	-0.004 (inactive)
GSK3A (UniProt P49840)	0.01 (inactive)
GRK6 isoform 2 (UniProt P43250)	-0.056 (inactive)
GRK2 (UniProt P25098)	-0.009 (inactive)
KDM5C (UniProt P41229)	0.008 (inactive)
ILK (UniProt Q13418)	0.011 (inactive)
HLTF (UniProt Q14527)	0.004 (inactive)
INTS7 (UniProt Q9NVH2)	0.005 (inactive)
ICAM2 (UniProt P13598)	0.004 (inactive)
HSP90AA4P (UniProt Q58FG1)	-0.03 (inactive)
HMGB2 (UniProt P26583)	0.007 (inactive)

— the supplement of paper PMC10849652
